Assay outcomes: PubChem, National Center for Advancing Translational Sciences (NCATS)
Only some compounds are listed: those with a hit (about 10% of all), similar ones and a draw of the others.
NIH3T3 tox = Cytotoxic Profiling in NIH 3T3 Cell Line of Diverse Libraries Using Quantitative High-Throughput Screening; NIH 3T3 viability, CellTiter-Glo ATP luminescence, 48-72 h; Potency, µM (doses to about 96.7 µM), for inactives: top-dose activity change, negative = cytotoxicity, actives largely listed as inhibitors; 94,000 tested, 4.3% active; AID 1345082, 2018; also: nearly all actives have a fitted effect of over 55% in size
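Viability of NIH 3T3 cells after 48 or 72 hr compound treatment at 37 °C was assessed by CellTiter-Glo, with luminescence imaged following a 10 min room-temperature step.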
HEK cytotox = Cytotoxic Profiling in HEK 293 Cell Line of Diverse Libraries Using Quantitative High-Throughput Screening; HEK 293 viability, ATP luminescence (CellTiter-Glo), 48-72 h; Potency, µM (highest dose often 115 µM), without a hit: at the top dose activity change, negative = cytotoxicity, most hits filed as inhibitors; 94,000 tested, 6.6% active; AID 1345083, 2018; also: nearly all actives have a fitted effect of over 60% in size
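Viability of HEK 293 cells, plated at 250 cells/well, was judged by cellular ATP after compound treatment for 48 or 72 hr. Luminescence was imaged 10 min after CellTiter-Glo addition at room temperature.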
hNpr1 antagonist = Natriuretic polypeptide receptor (hNpr1) antagonism - Primary qHTS. AID 1347048, 2019. Atrial natriuretic peptide receptor 1 (Homo sapiens), P16066. 76,000 tested, 1.6% active. HEK293 hNpr1 GloSensor cGMP, ANP-stimulated luminescence. Potency, µM (titrated, usually from 46.3 µM), inactives show top-dose activity change, negative = inhibition, most hits filed as inhibitors; calls by dose curve; also: nearly all actives have a fitted effect of over 60% in size
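Compound pre-incubated 30 min at room temperature on GloSensor-loaded HEK293 cells stably carrying hNpr1 and the pGS-40F cGMP biosensor. Stimulation uses hNppA at 0.1 nM final; luminescence is taken at baseline and 20 min post-agonist.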
FLuc inh = Firefly luciferase inhibition profiling of diverse chemical library using quantitative high-throughput screening; Luciferin 4-monooxygenase (Photinus pyralis), P08659; purified P. pyralis luciferase, luminescence, biochemical; Potency, µM (highest dose often 115 µM), most hits filed as inhibitors; 76,000 tested, 2.5% active; AID 1347043, 2019; also: nearly all actives have a fitted effect of over 65% in size
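Cell-free enzyme assay, 10nM P. pyralis luciferase, luciferin and ATP each at 10uM. Inhibition profiled over a 6-point titration, read as luminescence.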
GPT2 inhibitor = Primary qHTS assay for inhibitors of Glutamate pyruvate transaminase 2 (GPT2); Recombinant GPT2, coupled pyruvate oxidase/HRP Amplex Red fluorescence; Alanine aminotransferase 2 (Homo sapiens), Q8TD30; Potency, µM (series often up to 57.7 µM), for inactives: at the top dose activity change, negative = inhibition, most hits filed as inhibitors; AID 1671188, 2021; 100,000 tested, 0.25% active; also: nearly all actives have a fitted effect of over 60% in size
Target sequence (Q8TD30 whole entry, looked up): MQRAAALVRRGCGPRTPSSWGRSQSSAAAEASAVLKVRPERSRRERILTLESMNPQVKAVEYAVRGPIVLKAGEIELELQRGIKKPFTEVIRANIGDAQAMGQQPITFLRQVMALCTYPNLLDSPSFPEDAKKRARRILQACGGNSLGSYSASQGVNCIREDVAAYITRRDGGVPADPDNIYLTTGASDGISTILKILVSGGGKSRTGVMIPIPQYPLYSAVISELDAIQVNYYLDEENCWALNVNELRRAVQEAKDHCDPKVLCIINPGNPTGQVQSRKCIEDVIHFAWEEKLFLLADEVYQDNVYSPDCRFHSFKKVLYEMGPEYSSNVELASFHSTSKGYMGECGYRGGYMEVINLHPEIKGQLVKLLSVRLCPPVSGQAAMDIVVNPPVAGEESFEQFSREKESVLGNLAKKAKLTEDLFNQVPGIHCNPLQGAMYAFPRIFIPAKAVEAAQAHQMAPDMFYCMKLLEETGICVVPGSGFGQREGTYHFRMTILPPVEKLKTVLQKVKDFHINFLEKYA
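Recombinant GPT2 (10ng/uL) with 250uM a-KG and 2mM L-alanine, 30 min at room temperature, in HEPES pH 7.5 buffer. Pyruvate detected by pyruvate oxidase/HRP/Amplex Red fluorescence after 30 min in the dark; AOA (50uM) as positive control.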
Starred values were filed as active, the others as inactive; i = inactive; u = inconclusive; x = not tested or not shown; ! = not active in a repeat; [ ] = another dose, or the depositor's remark. Unless noted, calls follow the shape of the dose curve; as a rule, active = well fitted curve in the direction sought with a large enough effect; inconclusive = small, poorly fitted or top-dose-only effect, or another doubt; inactive = no such curve, though single readings can be large; an effect the other way counts as inactive or inconclusive. % is scaled to controls: 0 for no effect and ±100 for the full control effect; potency is read from the fitted curve at half-maximal effect.

SMILES	NIH3T3 tox	HEK cytotox	hNpr1 antagonist	FLuc inh	GPT2 inhibitor
COc1ccc(NC(=O)C[C@@H]2C[C@@H](C(C)C)[C@H](CC#N)C=C2C)cn1	79µM*	89µM*	-1%[70.6 µM]	i	-2%[88.5 µM]
COc1ccccc1-c1cccc(C(=O)N2CCN(C(=O)C3CCCC3)CC2)c1	u	u	x	x	i
Cc1ccc2nc(CO[C@H]3CN(C(=O)C4CCOCC4)C[C@H]3F)[nH]c2c1	3%[138 µM]	-8%[172 µM]	-3%[70.6 µM]	i	u
O=C(c1cc2n(n1)CC(c1ccc(Cl)cc1)OC2)N1CCCCC1 (centres undefined)	40µM*	u	-25%	i	1%
COc1ccc(C(=O)N2CCC(Oc3nccnc3N(C)C)C2)c(OC)c1 (centres undefined)	i	u	0%	20µM*	i
C=CCNC(=O)[C@@H]1Cc2c[nH]c3cccc(c23)[C@H](CC(C)C)N1	u	u	4%[70.6 µM]	i	u
COc1ccc(C(=O)N2CCCCC2c2nc(-c3cccnc3)n[nH]2)c(OC)c1 (centres undefined)	u	u	x	x	i
COc1ccc([C@@H]2N[C@H](C(=O)O)Cc3c2[nH]c2ccccc32)cc1CN1CCN(c2ccccc2F)CC1	x	x	x	x	i
Cc1nn2c(c1-c1ccccc1C(N)=O)N(C(=O)c1ccccc1)CCC2	u	i	0%[70.6 µM]	i	-3%[88.5 µM]
O=C(NCc1ccc2c(c1)OCO2)c1cnc2c(c1)N(Cc1ccccc1)CCC2	50µM*	u	4%[70.6 µM]	i	i
O=C(c1cccc(Cl)c1)N1CCC2(CC1)Cc1ccccc1NC2=O	u	u	22%	i	0%
CS(=O)(=O)N1CCCC2(Cc3ccccc3CN2S(=O)(=O)c2ccccc2)C1 (centres undefined)	-9%	-17%	x	x	1%
COCCNC(=O)C1(C)CCc2cnc(Nc3cccc(OC)c3)nc21 (centres undefined)	u	u	1%[70.6 µM]	i	1%[88.5 µM]
CN(C)[C@@H]1CN(C(=O)c2cc(Cl)ccc2F)C[C@H]1CO	-5%	i	-1%	i	i
COc1ccc(-c2cc3c(c(OC)c2)OCCNC3)nn1	-2%	-1%	15%	i	i
O=C(NCc1ccc(F)cc1)c1cn2cc(-c3cccc(C(F)(F)F)c3)sc2n1	u	-24%	x	x	i
Cc1ccc(NC(=O)N2CCc3c(C(=O)NC(C)C)cccc32)cc1	u	u	0.56µM*	0.32µM*	i
Cc1noc(C)c1[S+](=O)([O-])NC1CCN(Cc2cccc(-c3cccs3)c2)CC1	40µM*!	22µM*!	x	x	4%
O=C(c1ccc(Cl)cc1)N1CCC2(CC1)Cc1ccccc1NC2=O	28µM*!	u	2%	i	2%
CNC(=O)CCn1ncc2cc(OCc3ccccc3-c3cccc(C)c3)ccc21	89µM*	100µM*	-26%[70.6 µM]	45µM*	u
CCn1cc(C(=O)N2CCC(Cn3c(C)cnc3-c3cccnc3)CC2)cn1	-15%	0%	x	x	3%
CN1CC2(CCCN(CC3CC3)C2)c2cc(C(=O)Nc3ccn(C)n3)ccc21 (centres undefined)	-13%[138 µM]	u	2%[70.6 µM]	i	i
CCN(CC)CC[C@H]1CN(C(=O)Cc2ccc(OC)cc2)CC[C@H]1CC(=O)O	5%[174 µM]	i	7%[70.6 µM]	i	-8%[88.5 µM]
Cc1ccccc1-c1ncc(CN(C)C(C)c2ccon2)s1 (centres undefined)	u	u	0%	i	4%
COCCN1C(=O)[C@@H]2C[C@@H](CN2Cc2ccccn2)Oc2ccccc21	u	u	-28%[70.6 µM]	i	-7%[88.5 µM]
SMILES	NIH3T3 tox	HEK cytotox	hNpr1 antagonist	FLuc inh	GPT2 inhibitor
Cc1nc(-c2ccccc2)n(Cc2cccc(C(F)(F)F)c2)c(=O)c1CCO	u	50µM*	1%	i	-27%
COc1ccc(-c2nnc3ccc(N4CCc5ccccc5C4)nn23)nc1	u	56µM*	-4%[70.6 µM]	i	-6%[88.5 µM]
COc1ccc(Nc2ccc3c(n2)CN(Cc2ccccc2F)C(=O)CO3)cc1	u	63µM*	u	i	-21%[88.5 µM]
O=C(NC1CCN(c2cc(-c3cccs3)[nH]n2)C1)c1cccc(Cl)c1 (centres undefined)	u	40µM*	-9%	i	u
COc1ccc(Cn2c(C3CCN(C(=O)c4ccc(C)c(C)c4)CC3)n[nH]c2=O)cc1	-5%	-7%	3%	i	-6%
O=C1NC(C(=O)N2CCCCC2)Cn2cccc21 (centres undefined)	3%	i	-2%	i	i
Cc1nc2c(c(-c3ccc(O)cc3)n1)CN(Cc1ccc(OC(F)(F)F)cc1)CCC2	u	35µM*	u	i	-14%
CC1=C[C@@H](CNC(=O)c2ccnc(Cl)c2)[C@H](C(C)C)C[C@H]1Cc1nc2ccc(C)cc2[nH]1	18µM*	u	u	i	-13%
O=C(Cc1ccc2c(c1)OCO2)NCc1cccnc1N1CCOCC1	-17%	-10%	2%	28µM*	-21%
Fc1ccc(-c2nnc3ccc(N4CCN(c5ccccn5)CC4)nn23)nc1	u	-6%[172 µM]	-2%[70.6 µM]	i	0%[88.5 µM]
O=C(c1ccc(F)cc1)N1CC(Oc2cccc(-c3nc(-c4ccccc4)no3)c2)C1	u	u	6%	u	-6%
CN(C)CCNC(=O)c1nc2nc(-c3ccccc3)c(-c3ccccc3F)cc2n1C	35µM*	50µM*	u	i	4%[88.5 µM]
CCC(=O)N1CCCN(Cc2ccc3c(c2)OCO3)c2ccccc21	u	45µM*	-2%	i	i
Cc1ccc(-c2ccnc(N(C)CC3CC(=O)N(C(C)(C)C)C3)n2)c(C)n1 (centres undefined)	u	79µM*	-27%	i	-19%
COc1ccccc1N1CCN(CC(O)COc2cc(OC)c(OC)c(OC)c2)CC1 (centres undefined)	x	x	x	x	3%
O=C(CCC[C@H]1NC[C@@H]2C[C@H]1CN(Cc1ccccc1)C2)Nc1ccc2c(c1)OCCO2	-6%	-13%	1%	45µM*	-10%
